Assay results as given in PubChem BioAssay (EPA / NIEHS).
Records with an inconclusive call do not appear. Calls of active or inactive are those of the source. Rule for the calls: active = hit-call score of the fitted dose curve at least 0.9, where 1 is the maximum; inconclusive = response in the unintended direction; inactive = score below 0.9.

Target: bovine Estrogen Receptor (ER), ESR1 (gene 407238) (UniProt P49884)
Assay: NVS_NR_bER: NovaScreen (NVS) Nuclear Receptor Binding Assay for bovine Estrogen Receptor (ER) (AID 2283345);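 note: actives lower the bound radioligand count which means they displace the ER ligand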
Experimental: NVS_NR_bER is a biochemical, single-readout assay that uses extracted gene-proteins from Bovine uterine membranes in a tissue-based cell-free assay. Measurements were taken 18 hours after chemical dosing in a 96-well plate.NVS_NR_bER is one of one assay component(s) measured or calculated from the NVS_NR_bER assay. It is designed to make measurements of radioligand binding, a form of binding reporter, as detected with scintillation counting signals by Lysate-based radiodetection technology.Data from the assay component NVS_NR_bER was analyzed into 1 assay endpoint. This assay endpoint, NVS_NR_bER, was analyzed in the positive analysis fitting direction relative to DMSO as the negative control and baseline of activity. Using a type of binding reporter, loss-of-signal activity can be used to understand changes in the binding as they relate to the gene ESR1. Furthermore, this assay endpoint can be referred to as a primary readout, because the performed assay has only produced 1 assay endpoint. To generalize the intended target to other relatable targets, this assay endpoint is annotated to the nuclear receptor intended target family, where the subfamily is steroidal.
Binding assays used specific radioligands (tritiated, iodinated) with non-radioactive competitive displacement ligands in agonist or antagonist protocols (as indicated) and various reference compounds and inhibitors to titrate specific binding to receptors and transporters. Most enzyme assays (CYPs, kinases, phosphatases, proteases, HDACs) used recombinant protein and specific substrates (fluorescence mostly, some colorimetric and radioactive) and inhibitors, followed by a biochemical separation of substrate and product. All assays for the biochemical HTS were initially run in duplicate at a single concentration (10 uM for CYP450 assays and 25 uM for all others). […] Each assay was run with positive and negative controls, and concurrent controls on every plate. The follow-up (secondary) screen tested active chemical-pairs in concentration series, as well as a few additional assays not tested in the primary screen, some selected negative inactives, and several cases re-run in the concentration series for confirmatory purposes.

Sequence of bovine Estrogen Receptor (ER), ESR1 (gene 407238) (P49884 whole entry, looked up): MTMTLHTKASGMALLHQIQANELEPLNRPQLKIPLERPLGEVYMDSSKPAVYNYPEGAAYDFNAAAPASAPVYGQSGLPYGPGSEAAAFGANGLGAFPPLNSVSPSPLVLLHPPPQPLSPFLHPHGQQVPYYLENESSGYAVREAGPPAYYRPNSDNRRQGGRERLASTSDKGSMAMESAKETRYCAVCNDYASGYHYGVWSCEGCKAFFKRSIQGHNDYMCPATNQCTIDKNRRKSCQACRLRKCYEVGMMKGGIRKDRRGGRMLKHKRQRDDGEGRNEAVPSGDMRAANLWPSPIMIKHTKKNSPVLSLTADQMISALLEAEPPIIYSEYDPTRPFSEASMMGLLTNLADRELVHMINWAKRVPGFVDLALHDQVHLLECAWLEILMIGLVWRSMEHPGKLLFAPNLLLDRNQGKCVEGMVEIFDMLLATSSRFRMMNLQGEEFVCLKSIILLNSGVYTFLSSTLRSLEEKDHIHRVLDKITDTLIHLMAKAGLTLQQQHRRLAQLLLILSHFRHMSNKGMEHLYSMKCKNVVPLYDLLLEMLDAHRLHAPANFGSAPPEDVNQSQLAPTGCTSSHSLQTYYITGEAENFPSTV

Row | Compound | outcome | AC50
1 | O=S1(=O)OC(c2ccc(O)cc2)(c2ccc(O)cc2)c2ccccc21 | inactive | –
2 | O=S(=O)(O)c1ccccc1C=Cc1ccc(-c2ccc(C=Cc3ccccc3S(=O)(=O)O)cc2)cc1 | inactive | –
3 | Oc1ccc(Cl)cc1Cc1cc(Cl)ccc1O | inactive | –
4 | Cc1cccc(N)n1 | inactive | –
5 | CC(=O)c1ccc2c(c1)CCCC2 | – | 5.86 µM (active)
6 | O=c1cc(-c2ccccc2)oc2ccccc12 | inactive | –
7 | OC1CCCC1 | inactive | –
8 | CC(=O)[C@H]1[C@H](C#N)C[C@H]2[C@@H]3CC=C4C[C@@H](O)CC[C@]4(C)[C@H]3CC[C@@]21C | inactive | –
9 | CCOC(=O)c1ccccc1C(=C1C=C(Br)C(=O)C(Br)=C1)c1cc(Br)c(O)c(Br)c1 | inactive | –
10 | CC(=O)OC(C)C | inactive | –
11 | Cc1cccc(N(C)C(=S)Oc2ccc3ccccc3c2)c1 | inactive | –
12 | NC(CO)(CO)CO | inactive | –
13 | COc1ccc(-c2coc3cc(O)ccc3c2=O)cc1 | inactive | –
14 | [Cl][In]([Cl])[Cl] | inactive | –
15 | O=C1Nc2ccccc2C1(c1ccc(O)cc1)c1ccc(O)cc1 | inactive | –
16 | O=C(c1ccc(O)cc1)c1ccc(O)cc1O | – | 2.12 µM (active)
17 | [Cl][Bi]([Cl])([c]1ccccc1)([c]1ccccc1)[c]1ccccc1 | inactive | –

Row | Compound | outcome | AC50
18 | Nc1ccc(Oc2ccc(N)c(N)c2)cc1 | inactive | –
19 | CN(C)c1ccc(N=Nc2ccccc2C(=O)O)cc1 | inactive | –
20 | CCC(=O)Oc1ccc(/C(CC)=C(\CC)c2ccc(OC(=O)CC)cc2)cc1 | – | 0.00521 µM (active)
21 | CCC(C)OC(=O)c1ccc(O)cc1 (centres undefined) | – | 9.45 µM (active)
22 | CCCCC/C=C\C/C=C\CCCCCCCC(=O)OC | inactive | –
23 | CC1=Nc2ccc3ccccc3c2C1(C)C | inactive | –
24 | CCOC(=O)N1CCC(=C2c3ccc(Cl)cc3CCc3cccnc32)CC1 | inactive | –
25 | OC1CCCCCCCCCCC1 | inactive | –
26 | O=C(c1ccccc1)c1ccc(O)c(O)c1O | inactive | –
27 | Cc1cc(O)c(Cl)c(C)c1Cl | inactive | –
28 | O=C1CCCCCN1SSN1CCCCCC1=O | inactive | –
29 | CCCCCCCCCCCCCOP(=O)(O)O | inactive | –
30 | S=C(NC1CCCCC1)NC1CCCCC1 | inactive | –
31 | COc1ccc(C(Cl)=C(c2ccc(OC)cc2)c2ccc(OC)cc2)cc1 | inactive | –
32 | C=CC(=O)OCCOC(=O)C=C | inactive | –
33 | C#CC1(O)CC[C@H]2[C@@H]3CCC4=CCCC[C@@H]4[C@H]3CC[C@@]21C (some centres undefined) | – | 6.05 µM (active)
34 | O=C(OCC1CCC2OC2C1)C1CCC2OC2C1 (centres undefined) | inactive | –
